The record followed here is PubChem BioAssay AID430 (Sanford-Burnham Center for Chemical Genomics, 2006).

The campaign covered roughly 63,000 compounds. About 1,100 (1.7%) were called active. Cut-off read from the data, not from the text of the source: active = cytotoxicity above about 50%; inactive = the rest. Shown is part of a subset that was picked to be rich in actives. Entries with a potency or affinity are not part of this list.

The nature of the experiment: HPDE-C7 pancreatic duct cell viability loss – fluorescence, HTS (AID 430).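 Note: cells exposed to compound for 48 hours before viability readout; 0% = vehicle and 100% = reference cytotoxic drug.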 Conditions: HPDE-C7 pancreatic duct cells viability, at 10 µM, stronger effect = higher value.
In the case of `O=C(O)CCCNc1cc(N2CCC3(CC2)OCCO3)c2noc3c2c1C(=O)c1ccccc1-3`, the cytotoxicity is 34.7% (inactive). As for `c1coc(C2Nc3cccc4cccc(c34)N2)c1`, the figure is 4.2% (inactive); as for `O=c1ccnc(S/C=C/c2ccccc2)[nH]1`, -11.2% (inactive). As for `CCOc1ccccc1NC(=O)CCn1c(=O)oc2ccccc21`, the figure is 0.7% (inactive); as for `CC1CCN(C(=O)CSc2nc(N)c3c4c(sc3n2)CN(C)CC4)CC1`, 5.8% (inactive). The same measure for `COc1cccc(-c2cc(C(F)(F)F)nc(N3CCOCC3)n2)c1`: -14% (inactive). On to `CC(=O)c1c(C)[nH]c(C)c1C(C)=O`, for which the cytotoxicity was -8.7% (inactive). For the compound `Cc1ccccc1N(C)S(=O)(=O)c1ccc2[nH]cc(C(=O)NCC3CCCO3)c(=O)c2c1` (stereo unspecified), the cytotoxicity is -13.7% (inactive). As for `O=C(CCN1CCc2ccccc2C1)Nc1cccc(F)c1`, the figure is 3.9% (inactive); as for `COC(=O)C1=C(CSCc2ccco2)NC(=O)NC1c1cc(C)ccc1C` (stereo unspecified), -3.6% (inactive). As for `COc1ccc(S(=O)(=O)Nc2nc(C(F)(F)F)cs2)cc1`, the figure is -2.3% (inactive); as for `Cc1cc2n(n1)C(c1sccc1C)Nc1c(C)cccc1-2` (stereo unspecified), -3.2% (inactive).

Turning to `COc1ccc(C2=NOC(C(=O)NCc3ccc(F)cc3)C2)cc1OC` (stereo unspecified), the cytotoxicity is 55.2% (active). Regarding `O=C(O)CSc1nnc(-c2ccccc2)o1`, the cytotoxicity is 0.1% (inactive).

As to `O=c1c2c3nc4ccccc4nc3n(-c3ccc4c(c3)OCCO4)c2ncn1CC1CCCO1` (stereo unspecified), the cytotoxicity is 0.3% (inactive). The same measure for `CC(OC(=O)C1CCCO1)C(=O)NC1CCCC1` (stereo unspecified): 5.3% (inactive). As for `CCOC(=O)C1CCCN(CC(=O)NC2=Nc3ccccc3N=C(C)C2c2ccccc2)C1` (stereo unspecified), the figure is 3.8% (inactive); as for `Cc1ccc(Nc2nc(CSc3nnnn3-c3ccccc3)cs2)cc1`, 32.1% (inactive); as for `COc1ccc(S(=O)(=O)N(CC(=O)NCCCN(C)C)c2ccc(C)cc2)cc1OC`, 1% (inactive). Regarding `Cc1ccc2oc(=O)cc(CN3CCC(C)CC3)c2c1`, the cytotoxicity was 0.7% (inactive). The same measure for `Cc1nc(NC(=O)c2cc3c(s2)CCCCC3)sc1C(=O)N(C)C`: -7% (inactive); for `O=c1c2ccccc2nc(-c2ccccc2)n1CCCn1ccnc1`: -10.6% (inactive). In the case of `COc1cc(C(=S)N2CCCC2)cc(Cl)c1O`, the cytotoxicity is -4% (inactive). As for `CCCOc1ccccc1C1CC(=O)Nc2cc3c(cc21)OCCO3` (stereo unspecified), the figure is 63% (active); as for `CC12CC(NC(=O)N1c1cccc(C(=O)NCc3ccc4c(c3)OCO4)c1)c1cc(Cl)ccc1O2` (stereo unspecified), 27.3% (inactive); as for `CC1CCCC(NS(=O)(=O)c2ccc3c(c2)OCCO3)C1C` (stereo unspecified), -7.8% (inactive). On to `C=CCn1c(SCC(=O)NC2CCCCC2)nnc1-c1sc(N)nc1C`, for which the cytotoxicity is -10% (inactive). As for `CSc1nc(SCC(=O)NCc2ccco2)c2c3c(sc2n1)CN(C)CC3`, the figure is -9.6% (inactive); as for `Cc1ccc(Nc2nc(N3CCOCC3)nc(N3CCOCC3)n2)cc1`, 8.7% (inactive). As for `CC(C)COc1cccc(C(=O)Nc2ccc(S(=O)(=O)N3CCOCC3)cc2)c1`, the figure is 16.1% (inactive). The same measure for `COc1ccc(Cl)cc1NC(=O)C1CCCN(S(=O)(=O)c2cccc3nonc23)C1` (stereo unspecified): -12.6% (inactive); for `CCOc1ccc(-c2[nH]ncc2-c2ccc(OC)c(OC)c2)c(O)c1`: 53.7% (active); for `Nc1c(C(=O)NCCN2CCOCC2)c2nc3ccccc3nc2n1CCc1ccccc1`: 7.5% (inactive). `O=C(CSc1c2c(nc3ccc(Cl)cc13)CCCC2)N1CCN(C(=O)c2ccco2)CC1`: the cytotoxicity is 106% (active).

Turning to `Oc1ccccc1C1Nc2cccc3cccc(c23)N1`, the cytotoxicity was -21.5% (inactive). On to `CCCn1c(NC(=O)c2ccc(Cl)c(S(=O)(=O)N3CCCC3)c2)nc2ccccc21`, for which the cytotoxicity is 16.1% (inactive). For `COCC(C)NC(=O)CCS(=O)(=O)c1nc(-c2ccc(OC)cc2)cc(C(F)(F)F)n1` (stereo unspecified), the cytotoxicity was 66.1% (active).

As to `COc1ccc(S(=O)(=O)N2CCN(c3cccc(C)c3C)CC2)cc1`, the cytotoxicity is 2% (inactive). As for `C=Cn1ccnc1P(=S)(c1ccc2c(c1)c1ccccc1n2CC)c1nccn1C=C`, the figure is 73.4% (active); as for `CCOCCCn1c(=S)[nH]c2cc(C(=O)N3CCC(C(N)=O)CC3)ccc2c1=O`, 0.3% (inactive). On to `Cc1cc(NC(c2cccnc2)c2ccc3cccnc3c2O)no1` (stereo unspecified), for which the cytotoxicity is 9% (inactive).

With `CN1CCN(C(=O)c2ccc3ccccc3c2)CC1`, the cytotoxicity was -15.3% (inactive). The same measure for `O=C(CCn1c(=O)[nH]c2ccccc2c1=O)N1CCN(c2cccc(C(F)(F)F)c2)CC1`: -11.5% (inactive).

Regarding `O=C(CSc1nnnn1C1CCCCC1)NCc1ccc2c(c1)OCO2`, the cytotoxicity is 3.2% (inactive). As for `CCCn1c(SCC(=O)Nc2c(CC)cccc2CC)nnc1C(C)C`, the figure is -2.4% (inactive). For `CC(C)OC(=O)c1cn(-c2ccccc2)nc1-c1ccco1`, the cytotoxicity was 4.8% (inactive). The same measure for `CCN(C(=O)CSc1nnc(Cn2nnc3ccccc32)o1)c1nc(-c2ccccc2)cs1`: -7.6% (inactive); for `Cc1occc1C(=O)NCc1ccc2c(c1)OCO2`: 42.9% (inactive).

For `N#Cc1nc(-c2ccc(OCc3ccc(Cl)cc3)cc2)oc1NCc1cccnc1`, the cytotoxicity was 53.4% (active). On to `CC(C)C(c1nnnn1CC1CCCO1)N1CCN(Cc2ccc3c(c2)OCO3)CC1` (stereo unspecified), for which the cytotoxicity is -3.2% (inactive). As for `CCN1CCN(c2nc3ccccc3nc2C(C#N)C(=O)OCc2ccccc2)CC1` (stereo unspecified), the figure is 58% (active); as for `CN1CCN(C2=Nc3ccccc3Oc3ccc(Cl)cc32)CC1`, 10.6% (inactive). The same measure for `CCCn1c(SCC#N)nc2c(c1=O)C1(CCCC1)Cc1ccccc1-2`: 47.8% (inactive); for `CCc1nc(N2CCN(C(=O)c3ccco3)CC2)c2oc3ccccc3c2n1`: 22.2% (inactive). The same measure for `Cc1ccc(C(=O)CSc2ncn[nH]2)cc1`: 17.6% (inactive). With `COc1ccc(NC2=CC(=O)CC(C)(C)C2)cc1OC`, the cytotoxicity was -19.2% (inactive). The same measure for `COc1ccc(C2c3c(-c4cc(Cl)c(C)cc4O)n[nH]c3C(=O)N2Cc2cccnc2)cc1OC` (stereo unspecified): 26.6% (inactive); for `CC(=O)C1=C(C)NC(SCC(=O)c2ccc(Cl)cc2)=C(C#N)C1c1ccco1` (stereo unspecified): 57.9% (active).

As to `CCCCn1c(NC(C)=O)c(C#N)c2nc3ccccc3nc21`, the cytotoxicity is -2.1% (inactive). The same measure for `Cc1cc(NC(=O)CCN2C(=O)c3ccccc3C2=O)no1`: -2.5% (inactive); for `CC(C)(C)c1ccc(Cn2nnc3c(=O)[nH]c(C4CCN(C(=O)Cc5cccs5)CC4)nc32)cc1`: 0.2% (inactive). Regarding `CCOc1ccc(N(CC(=O)Nc2ccc(C)cc2)S(=O)(=O)c2c(C)noc2C)cc1`, the cytotoxicity was 1.8% (inactive).

On to `COc1cccc(OC)c1-c1nn2c(-c3cc(-c4ccccc4)n[nH]3)nnc2s1`, for which the cytotoxicity is 68.9% (active). As for `Cc1c2c(nc3nc4ccccc4n13)CC(C)(C)CC2=O`, the figure is 0.8% (inactive); as for `Cc1ccc2cc(CN(Cc3nnnn3Cc3ccco3)CC3CCCO3)c(=O)[nH]c2c1C` (stereo unspecified), -0.4% (inactive); as for `CCCCn1c(NC(=O)c2ccc(F)cc2)c(C#N)c2nc3ccccc3nc21`, 73.6% (active). As for `CCn1c(C(=O)NCc2cccnc2)cc2sc(Cl)cc21`, the figure is 1.8% (inactive). The same measure for `Cc1cc(C(=O)N2CCN(S(C)(=O)=O)CC2)sc1-c1ccccc1`: -3% (inactive); for `COc1ccc(-n2c(Cc3cccn3C)nnc2SCC(=O)NCc2ccco2)cc1`: -5% (inactive). Take `Cn1cccc1Cc1nnc(SCC(=O)Nc2ccc(F)cc2)n1-c1ccc(F)cc1`: the cytotoxicity was -3.8% (inactive). As for `CC1(C)CC(=O)C(C=Nc2ccccc2)=C(O)C1`, the figure is 2% (inactive). In the case of `COc1ccc(C(=O)N2CCN(c3cccc(Cl)c3)CC2)c(OC)c1`, the cytotoxicity is 44.1% (inactive).

`O=c1[nH]c(-c2ccc(Cl)cc2)nc2c1cnn2-c1ccccc1`: the cytotoxicity was 3.6% (inactive). The same measure for `Cc1c(C(=O)O)sc2ncn(C)c(=O)c12`: -7.5% (inactive). As for `COC(=O)C1=C(C)NC(=O)CC1c1cccc(Cl)c1Cl` (stereo unspecified), the figure is -12.9% (inactive); as for `COc1cc(C2C3=C(CC(c4ccco4)CC3=O)Nc3ccccc3N2C(C)=O)cc(OC)c1OC` (stereo unspecified), -7.9% (inactive).

With `Cc1ccc(-c2nn3c(C)nnc3s2)cc1NC(=O)c1ccc(Br)o1`, the cytotoxicity is -10.8% (inactive). The same measure for `COc1ccccc1C1c2c(oc3ccc(Cl)cc3c2=O)C(=O)N1c1cc(C)on1` (stereo unspecified): -14.3% (inactive); for `Oc1ccc(CNc2ccccc2F)c2cccnc12`: -4.7% (inactive). As for `Cc1c(C(=O)NCCC2=CCCCC2)oc2ccc(S(=O)(=O)N3CCC4(CC3)OCCO4)cc12`, the figure is 35.3% (inactive). The same measure for `N#Cc1c(N)oc(-c2ccccc2)c1-c1ccccc1`: -7.1% (inactive).

As to `COc1ccccc1S(=O)(=O)Cc1ccc(C(=O)N2CCN(c3ccccc3)CC2)o1`, the cytotoxicity was -24.2% (inactive). As for `Cc1cc(N2CCN(C(=O)c3ccco3)CC2)n2nc(C)c(-c3ccc(Cl)cc3)c2n1`, the figure is 14.2% (inactive). The same measure for `CC(C)c1cc(C(=O)Nc2sc3c(c2C#N)CCC3)no1`: 17.6% (inactive). As for `CC1(C)Cc2c(sc3ncn4nc(CCC(=O)O)c(=O)nc4c23)CO1`, the figure is -23.3% (inactive); as for `Cc1nn(-c2ccccc2)c(C)c1C(=O)OC/C(O)=C(\C#N)c1nc2ccccc2[nH]1`, 7.4% (inactive); as for `O=C1c2[nH]nc(-c3ccccc3O)c2C(c2cccc(Cl)c2)N1CC1CCCO1` (stereo unspecified), 32.4% (inactive). `O/N=C(/Cc1ccccn1)c1ccccc1`: the cytotoxicity is 2% (inactive).

Turning to `Cc1ccc(/C=c2/sc3nnc(-c4ccccc4Cl)n3c2=O)o1`, the cytotoxicity was 69.7% (active). As for `COc1ccccc1NC(=O)N(Cc1ccco1)Cc1cc2cccc(C)c2[nH]c1=O`, the figure is 0.1% (inactive). The same measure for `O=C(Cn1nnc(-c2ccccc2NC(=O)c2cccs2)n1)Nc1ccccc1`: -6.9% (inactive); for `O=C(NCc1ccccn1)c1cc2cc(Br)ccc2oc1=O`: 4.9% (inactive); for `Cc1cc(C)cc(NC(=O)c2nnn(Cc3cc(C)ccc3C)c2N)c1`: 58.9% (active). As for `CCOc1ccccc1C1C2C(=O)N(c3ccccc3)C(=O)C2ON1c1ccccc1` (stereo unspecified), the figure is -2.8% (inactive); as for `COC(=O)c1cc(-c2ccc3c(c2)OCO3)nc2ccccc12`, -9.6% (inactive); as for `O=S(=O)(NCCC1=CCCCC1)c1cccc2nsnc12`, -4.7% (inactive). In the case of `CCCCn1c(NC(=O)CC)c(C#N)c2nc3ccccc3nc21`, the cytotoxicity was 10% (inactive). In the case of `COc1ccc(Nc2cc(C(=O)NCCCN3CCN(C)CC3)c3ccccc3n2)c(OC)c1`, the cytotoxicity was 2% (inactive).

With `COCCCN1C(=O)c2[nH]nc(-c3ccccc3O)c2C1c1ccc(Cl)cc1` (stereo unspecified), the cytotoxicity was 67.3% (active). The same measure for `COC(=O)Cc1cc(=O)n2[nH]c(C)nc2n1`: -15.9% (inactive); for `COc1cc(CC(=O)NCc2ccc3c(c2)OCO3)cc(OC)c1OC`: -7.2% (inactive).
